FBW7 activator = FBW7 E3 ligase activators, primary screen, biochemical, AlphaScreen, human | F-box/WD repeat-containing protein 7 (Homo sapiens), Q969H0 | 0.13% of 650,000 active | AID 1259310, 2017 | AlphaScreen FBW7–phospho-cyclin E peptide binding, activator screen | normalized activity (activation), % at 26.1 µM; in the data active means normalized activity above about 1.9%;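 further: purified mutant Fbw7 with reduced substrate affinity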
MITF inh = MITF inhibitors, primary screen, biochemical, AlphaScreen, human. Microphthalmia-associated transcription factor (Homo sapiens), O75030. AlphaScreen MITF homodimerization, bead proximity signal. inhibition, % at 2.6 µM. 0.91% of 650,000 active; in the data active means inhibition above about 50%;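 further: 0% = vehicle wells with protein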
TEAD-YAP inh = TEAD-YAP interaction inhibition, primary screen, TEAD-YAP interaction inhibitor project, luminescence, HEK-TIYL cells; TEAD-Gal4/YAP UAS-luciferase luminescence; inhibition, % at 9.12 µM; 1.4% of 640,000 active; AID 1259422, 2018; in the data active means inhibition above about 32%;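 further: 0% = median of test compound wells and 100% = reference inhibitor wells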
GPR151 ag = activators of human GPR151, primary screen, cell-based, PathHunter beta-arrestin, luminescence; PathHunter beta-arrestin GPR151 cells; activation, % at 11.2 µM; 1% of 650,000 active; AID 1508602, 2020; in the data active means activation above about 4.9%;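 further: 0% = median of compound wells and 100% = cells with positive control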
* hit, by the source's call. An excerpt weighted towards active compounds, which were near 3.5% of everything screened.

SMILES	FBW7 activator	MITF inh	TEAD-YAP inh	GPR151 ag
CS/C(=C\[N+](=O)[O-])Nc1ccc(C(C)C)cc1	0.1	-15.9	53.5*	-0.5
CCCCCCCCCCCCC[N+](C)(C)Cc1ccccc1	0.2	23.8	38.1*	0.9
COC(=O)c1ccc(CN2CCN(CC=C(C)C)C(CCO)C2)cc1 (stereo unspecified)	0.0	-21.9	5.0	1.1
COc1ccc(O)c(/C=N/Nc2nnc(C)c(=O)[nH]2)c1	-0.5	79.1*	71.6*	-2.2
O=C(NCCOc1ccccc1)c1ccc2nc(N3CCOCC3)sc2c1	0.5	7.4	11.0	5.8*
O=C(Cc1ccccc1)NC(c1ccccc1)c1ccc2cccnc2c1O (stereo unspecified)	-1.9	27.7	58.2*	-0.7
C=CCn1c(SCC(=O)Nc2ccc(F)cc2)nnc1-c1cccs1	0.5	15.2	13.1	0.6
Cc1cccc(NC(=O)C2CCN(c3ccc(-c4cccs4)nn3)CC2)n1	0.4	18.8	54.8*	-9.7
O=C1OCC2=C1C(c1ccc(F)cc1)c1cc3c(cc1N2)OCCO3 (stereo unspecified)	-0.1	-2.4	52.6*	-0.1
O=C(NC(=S)Nc1ccccc1C(=O)O)c1cncc(Br)c1	0.1	17.4	5.7	-0.9
Cc1nnc(SC(=O)N2c3ccccc3Sc3ccccc32)s1	-0.3	7.2	60.6*	0.2
CCOC(=O)N1CCN(Cc2cc(Cl)c3cccnc3c2O)CC1	-1.2	49.9	76.1*	-0.2
CC(C)(C)c1ccc(Cn2cnc3sc4c(c3c2=O)CCCC4)cc1	0.2	-2.1	61.6*	0.6
Cc1csnc1NC(=O)c1c(N)nc2c(c1C(F)(F)F)OC1=C(CCCC1)O2	0.0	-4.9	79.2*	0.0
CCCCCOc1ccc(NC(=O)C(=O)NCCOC)cc1	0.0	-5.4	-4.0	-1.3
COc1ccc(-n2nnnc2SCc2ccc(Cl)cc2)cc1	0.3	13.9	53.0*	-1.0
CN1CCN(C(=O)c2ccc(-c3ccc(C(=O)NCCCN4CCCC4=O)s3)cc2)CC1	0.0	-7.9	2.1	-1.2
COc1ccc(/C=C2\SC(=S)N(CCC(=O)OCCN3CCOCC3)C2=O)cc1	-0.1	12.2	53.5*	-0.2
COc1ccc(CCNC(=O)c2cccc(Nc3ccc(N4CCOCC4)cc3)n2)cc1	-0.1	15.7	59.4*	4.1
CCN(CC)c1nc(N)nc(Nc2ccc(-n3ccnc3)cc2)n1	0.0	3.9	-3.5	0.9
C/C(=C\c1ccccc1)c1nc2ccc([N+](=O)[O-])cc2[nH]1	-0.1	5.5	-53.1	1.2
CC(C)(C)C1CCc2c(sc3nc[nH]c(=O)c23)C1 (stereo unspecified)	0.0	-4.2	-2.1	2.1
CCOCCCNC(=O)C(Cc1ccccc1)NC(=O)c1ccco1 (stereo unspecified)	0.0	19.6	0.1	-1.0
O=C(Nc1ccccc1C(=O)Nc1ccc(Cl)cc1)c1cccc(S(=O)(=O)N2CCCCC2)c1	0.4	13.8	-2.7	-1.0
CCn1c(C)nc2cc(C(=O)NNC(=O)NC3CCCCC3)ccc21	-0.1	8.7	0.5	0.1
SMILES	FBW7 activator	MITF inh	TEAD-YAP inh	GPR151 ag
Cc1cc(/C=C(\C#N)c2nc3ccccc3[nH]2)c(C)n1-c1ccc(F)cc1	-0.2	-4.8	71.0*	-1.1
COC(=O)Cn1c(=O)c2c(nc3n(-c4ccc(C)cc4)c(C)cn23)n(C)c1=O	0.3	2.2	3.5	1.2
CC(=O)c1c(C)[nH]c(C(=O)OCCCCN2C(=O)c3ccccc3C2=O)c1C	0.0	-5.6	53.8*	-0.3
CCOC(=O)c1ccc(CN2C(=O)C(=O)c3cc(OC(F)(F)F)ccc32)o1	-0.2	-3.1	66.5*	-0.8
O=C(CCN1CCc2ccccc21)c1ccc2c(c1)OCCO2	0.1	5.0	45.1*	0.9
CC(C)n1cnc2c(NCc3ccccc3)nc(N3CCc4ccccc4C3)nc21	0.0	8.3	-5.2	-2.2
c1ccc(-c2cnc3ccc(NCc4ccc5c(c4)OCO5)nn23)cc1	-0.3	2.2	3.7	0.2
Cc1ccc(S(=O)(=O)Nc2cccc(N(C)S(C)(=O)=O)c2)cc1	-0.3	-11.8	-3.5	1.6
COc1ccc(OC)c(/C=C2/N=C(c3cccc([N+](=O)[O-])c3)OC2=O)c1	1.9*	15.2	3.5	1.3
COc1ccc(C2(CC(=O)N3CCNC(=O)C3)CC(=O)N(CCC(C)C)C2=O)cc1 (stereo unspecified)	-0.2	-4.6	0.5	-1.6
Cc1cccc(NC(=O)Cc2ccc3c(c2)OCO3)n1	1.5	-3.4	-30.4	-0.3
COc1ccc2cc(CCNC(=O)CC(C)C)c(=O)[nH]c2c1	0.2	13.3	4.8	-1.1
Clc1ccc(-n2ncc3c(N4CCCC4)ncnc32)cc1	-0.1	-3.1	35.2*	2.7
CC(C)(C)c1nnc(N/N=C/c2cc(Br)ccc2O)n(N)c1=O	-0.2	62.6*	75.0*	2.0
CC(=O)Nc1ccc(NC(=O)CN(c2ccccc2F)S(=O)(=O)c2ccccc2)cc1	0.0	6.3	2.0	0.0

From PubChem BioAssay
